# Hit rate of the full screen: of about 1,200 compounds, about 480 (40%) were called active. Another 29% or so got no clear call; they are omitted. Calls follow the shape of the dose curve; as a rule, active = well fitted inhibition curve with a large enough effect; inconclusive = small, poorly fitted or top-dose-only effect; inactive = no such curve, though single readings can be large or run the other way. The list shows a part of the results.
# Experiment: qHTS Assay to Find Inhibitors of Chronic Active B-Cell Receptor Signaling: Hit Validation in Primary Screen; also: nearly all actives have a fitted effect of over 75% in size
# Details: ABC-DLBCL IkB-luc/CBR ratio luminescence, 4 h; series mostly up to 46.1 µM; activity change, negative = inhibition: at the top concentration
# In short: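 Concentration series (3 nM to 46 uM) tested on TMD8 cells induced with doxycycline for 4 h. Filter-corrected green (IkBa fusion) over red (unfused) luciferase signal; Data were normalised to 10 uM MG-132 and untreated cell wells.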
# % is scaled to controls: 0 for no effect and ±100 for the full control effect; potency is read from the fitted curve at half-maximal effect.
Structure (SMILES),"activity change, negative = inhibition",Potency
O=C(NC(=S)NC1CCSC1=O)c1cccs1 (stereo not given),-12.7% (inactive),–
COc1ccccc1-c1nnc2n1N=C(c1ccc(O)c(O)c1)CS2,–,0.206 µM (active)
COc1cc2c(cc1OC)C(C)N(C(=O)c1cc(C)on1)CC2 (stereo not given),–,5.8 µM (active)
COc1ccc(N2CC(C(=O)N3CCC(c4nc5ccccc5[nH]4)CC3)CC2=O)cc1 (stereo not given),-2.79% (inactive),–
Cc1nnc2ccc(-c3ccc(NS(=O)(=O)c4ccccc4[N+](=O)[O-])cc3)nn12,–,20.6 µM (active)
O=C(/C=C/c1ccc(-c2ccccc2[N+](=O)[O-])o1)c1ccccc1,-8.15% (inactive),–
Cc1cccc(NS(=O)(=O)c2ccc(-c3cnc(C4CC4)o3)cc2)c1C,–,0.92 µM (active)
Cc1ccc(-c2ccccc2NC(=O)CS(=O)CC(=O)Nc2ccc(C)c(Cl)c2)o1 (stereo not given),-5.18% (inactive),–
O=C1NC(=O)C(=C2CCCCCC2)S1,39.3% (inactive),–
COC(=O)C1C(O)=C(C=Nc2ccccc2)C(=O)CC1(C)C (stereo not given),–,16.4 µM (active)
COc1ccc(CNC(=O)COc2ccc(C(=O)c3ccc(F)cc3)cc2)cc1,–,3.26 µM (active)
COC(=O)C1=C(C)NC(C)=C(C(=O)OC)C1/C=C/c1ccccc1,–,20.6 µM (active)
CCOc1ccc(Nc2cc(C)nc(-n3nc(C)cc3C)n2)cc1,–,3.26 µM (active)
COc1cccc(CN2c3ccc(Br)cc3C(=O)CS2(=O)=O)c1,6.37% (inactive),–
CC(=O)N1CC(=O)N=C1SCC(=O)Nc1nc(C)c(-c2ccccc2)s1,–,23.1 µM (active)
Cc1cc(C(=O)OCC(=O)NCc2ccco2)c(C)n1-c1ccc(F)cc1,38.7% (inactive),–
O=[N+]([O-])c1cc(Cl)c2cccnc2c1O,-5.39% (inactive),–
Cc1cc(C(N)=O)nn1-c1c(Cl)cc(Cl)cc1Cl,-9.85% (inactive),–
Oc1ccccc1N=Nc1ccccc1O,5.71% (inactive),–
Cc1ccc(C(=O)c2cc([N+](=O)[O-])ccc2N2CCCCC2)cc1C,–,6.51 µM (active)
COc1cc(C(=O)O/N=C(\N)c2ccc([N+](=O)[O-])cc2)cc(OC)c1OC,51.1% (inactive),–
CSc1nc(N(C)NC(=O)c2cccc(C)c2)c2ccccc2n1,–,1.3 µM (active)
Cc1ccc(S(=O)(=O)Nc2cccc3cccnc23)cc1,–,8.2 µM (active)
O=C(N1CCN(c2ccccn2)CC1)N1c2ccccc2Sc2ccccc21,–,7.31 µM (active)
C/C(=N\NC(=O)c1ccc(F)cc1)c1ccccn1,-9.46% (inactive),–

Structure (SMILES),"activity change, negative = inhibition",Potency
COc1cc(/C=C\C(=O)OCn2nnc3ccccc3c2=O)cc(OC)c1OC,109% (inactive),–
Cc1cc(C)cc(NS(=O)(=O)c2ccc(-c3cnc(C4CC4)o3)cc2)c1,–,2.06 µM (active)
COc1ccc(OC)c(S(=O)(=O)Nc2ccc(-c3ccc4nnc(C)n4n3)cc2)c1,182% (inactive),–
S=C(Nc1ccccc1Cl)N(Cc1ccccc1)Cc1ccccn1,-2.47% (inactive),–
C[C@]12CCC(=O)C=C1CC[C@@H]1[C@@H]2[C@@H](O)C[C@@]2(C)[C@H]1CC[C@]2(O)C(=O)CO,53.5% (inactive),–
COc1ccc(/C=N\NC(=O)c2ccccc2F)cc1COc1ccc(F)cc1F,–,3.26 µM (active)
COc1ccccc1C1C2=C(COC2=O)Nc2cc3c(cc21)OCO3 (stereo not given),–,1.3 µM (active)
C/C(=N\NC(=O)C(C)n1nc(C)c([N+](=O)[O-])c1C)c1ccccc1O (stereo not given),-4.79% (inactive),–
CCOC(=O)C1C(C(=O)OC)=C(c2ccc(OC)cc2)c2ccccc2N1S(=O)(=O)C(F)(F)F (stereo not given),-14% (inactive),–
Cc1cccc(N(C)S(=O)(=O)c2ccc(-c3cnc(C4CC4)o3)cc2)c1,–,1.84 µM (active)
CC/C(=N/Nc1ccc(Cl)cc1)c1cnnc(SC)n1,42.6% (inactive),–
O=C(Oc1ccc(Cl)c2cccnc12)C12CC3CC(CC(C3)C1)C2,74.1% (inactive),–
CC(C)CCOc1ccc(CO[C@@H]2[C@H]3OC(C)(C)O[C@H]3O[C@@H]2C(O)CO)cc1 (stereo not given in full),-2.53% (inactive),–
COc1cc2c(c(OC)c1OC)-c1ccc(N(C)CC(OC)OC)c(=O)cc1[C@@H](NC(C)=O)CC2,–,5.8 µM (active)
O=C(CSc1cccc[n+]1[O-])c1ccc(Cl)s1,-3.25% (inactive),–
CCOC(=O)Nc1ccc2nc(N3CCCCCC3)sc2c1,–,20.6 µM (active)
O=C(COc1ccccc1-c1ccccc1)N/N=C/c1ccc2ccccc2c1,–,0.651 µM (active)
OC[C@H]1O[C@@H](n2cnc3c(Nc4ccccc4)ncnc32)[C@H](O)[C@@H]1O,–,7.31 µM (active)
Cc1ccccc1C(=O)N1CCC(C(=O)N2CCN(Cc3ccc4c(c3)OCO4)CC2)CC1,-22% (inactive),–
CC(/C=N/NC(=O)c1cc(-c2ccc(Cl)cc2)nc2ccccc12)=C\c1ccco1,–,2.91 µM (active)
N#CCSc1nc(N)c(C#N)c(C2CCCCC2)c1C#N,-9.34% (inactive),–
NC(=S)N/N=C\c1ccc(-c2cccc(Cl)c2Cl)o1,-2.4% (inactive),–
C/C(=N\NC(=S)NCCc1ccccc1)c1cccc(Br)c1,4.84% (inactive),–
O=c1cc(-c2ccc(F)cc2)[nH][nH]1,4.42% (inactive),–
CCOC(=O)N1CCC(NC(=O)CS(=O)(=O)Cc2nc(-c3ccccc3C)oc2C)CC1,-13.5% (inactive),–

Structure (SMILES),"activity change, negative = inhibition",Potency
O=C(Oc1c(CN2CCOCC2)cc(Cl)c2cccnc12)c1ccc(F)cc1,-3.49% (inactive),–
O=[N+]([O-])c1ccccc1S(=O)(=O)Nc1cccc2cccnc12,–,13 µM (active)
CCc1cc2c(=O)[nH]c(-c3ccccn3)nc2s1,–,14.6 µM (active)
CCCC1=Nc2cc(C(=O)NC3CCCCC3)ccc2Sc2ccc(C)cc21,–,0.259 µM (active)
COc1ccccc1CNS(=O)(=O)c1ccc(-c2cnc(C3CC3)o2)cc1,–,16.4 µM (active)
CCC1=Nc2cc(C(=O)NCCCOC)ccc2Sc2ccccc21,–,2.06 µM (active)
O=c1cc(-c2ccccc2)[nH]c2ccccc12,–,11.6 µM (active)
Cc1ccc(NC(=O)/C=C/c2ccco2)nc1,–,1.16 µM (active)
O=C(N/N=C/c1ccccc1)c1[nH]c2ccc(Br)cc2c1-c1ccccc1,–,0.517 µM (active)
CC1CC(C)CN(S(=O)(=O)c2ccc(NC(=O)c3ccc(=O)[nH]c3)cc2)C1 (stereo not given),–,9.2 µM (active)
O=C1OCC2=C1C(c1ccc(F)cc1)c1cc3c(cc1N2)OCO3 (stereo not given),–,0.116 µM (active)
COc1cc(OC)cc(-c2cc3cc4c(cc3cn2)OCO4)c1,–,3.66 µM (active)
COc1ccc(-c2noc(CSc3nc(N)c(-c4ccccc4)c(=O)[nH]3)n2)cc1,–,8.2 µM (active)
COc1ccc(C(=O)NN(C)c2nc(C(F)(F)F)nc3ccccc23)cc1,–,0.291 µM (active)
CCOc1ccc(NC(=S)N(CCc2c(C)[nH]c3ccccc23)Cc2cccnc2)cc1,-24% (inactive),–
Cc1cccc(-n2c3nc(=O)[nH]c(=O)c-3cc3cc([N+](=O)[O-])ccc32)c1,–,7.31 µM (active)
CCN(CC)S(=O)(=O)c1ccc(N2CCOCC2)c(NC(=O)c2[nH]c(C)c(C(C)=O)c2C)c1,103% (inactive),–
CC1=NN(C(N)=S)C(=O)C1N=Nc1ccc(F)cc1 (stereo not given),6.1% (inactive),–
O=C(Nc1nnc(SCc2ccc(F)cc2)s1)c1ccccn1,49.8% (inactive),–
COc1cc(C(=O)N2CCN(c3cc(Cl)ccc3Cl)CC2)cc(OC)c1OC,–,1.16 µM (active)
CC(C)Oc1ccccc1C1CC(=O)Nc2cc3c(cc21)OCCO3 (stereo not given),–,8.2 µM (active)
COc1ccc(OCC(O)CN2CCN(c3ccccc3)CC2)cc1 (stereo not given),-11.5% (inactive),–
O=C(CSc1ncn[nH]1)Nc1nnc(-c2ccccc2)s1,–,0.231 µM (active)
COc1cc(C(=O)N/N=C/c2ccsc2C)cc(OC)c1OC,–,2.31 µM (active)
CC(C)N1C(=O)/C(=C/c2nc3ccccc3c(=O)n2-c2ccccc2)c2ccccc21,–,18.4 µM (active)

Structure (SMILES),"activity change, negative = inhibition",Potency
Cc1ccc(C(=O)Oc2ccc(Cl)c3cccnc23)cc1[N+](=O)[O-],-15.7% (inactive),–
Cc1ccccc1-c1nc2c3ccccc3nc(=S)n2[nH]1,-3.4% (inactive),–
COc1cc(C2C(C#N)=C(N)Oc3cc4c(cc32)OCO4)cc(OC)c1OC (stereo not given),–,0.461 µM (active)
CNC(=S)N/N=C(\C)c1cccc([N+](=O)[O-])c1,36% (inactive),–
CC(=O)[C@H]1CC[C@H]2[C@@H]3CCC4=CC(=O)CC[C@]4(C)[C@H]3CC[C@]12C,-19.6% (inactive),–
COc1cc(OC)cc(C(=O)N/N=C(\C)CC(=O)Nc2ccccn2)c1,-11.8% (inactive),–
CCCCC[C@H](O)/C=C/[C@@H]1[C@@H](C/C=C\CCCC(=O)OC)[C@@H](O)C[C@H]1O,–,0.103 µM (active)
COc1cc2nc(=S)n3[nH]c(CCn4nc(C)cc4C)nc3c2cc1OC,34.6% (inactive),–
COc1ccc(C(=O)n2c(-c3ccco3)nc3ccccc32)cc1,–,18.4 µM (active)
CCCNc1ccc(C(=O)OCC)cc1[N+](=O)[O-],64.1% (inactive),–
CCOCCOC(=O)c1[nH]c2c(c1C)C(=O)CC(c1ccccc1)C2 (stereo not given),–,1.64 µM (active)
COc1ccc(C(=O)/C=C/c2ccc(O)cc2)c2c1CC(O)C(C)(C)O2 (stereo not given),–,20.6 µM (active)
N#CC1=C2SCC(O)(c3ccccc3)N2C(=O)CC1c1cccs1 (stereo not given),–,13 µM (active)
CC1=Nc2cc(C(=O)NCCCOC(C)C)ccc2Sc2ccc(C)cc21,–,7.31 µM (active)
COc1ccccc1C1=NOC(COc2ccc3c(C)cc(=O)oc3c2)C1 (stereo not given),–,8.2 µM (active)
CCOc1cc(/C=N/O)ccc1OCc1ccccc1F,-15.1% (inactive),–
CCCCC[C@H](O)/C=C/[C@@H]1[C@@H](C/C=C\CCCC(=O)O)[C@@H](O)C[C@H]1O,–,2.91 µM (active)
COc1ccc(COc2cc(-c3cccc(OC)c3)nc3ccc(N)cc23)cc1,–,2.91 µM (active)
CNc1nc(N)c([N+](=O)[O-])c(NCc2ccccc2)n1,58.3% (inactive),–
CC1(C)N=c2ccc([N+](=O)[O-])c(N)c2=[N+]1[O-],54.3% (inactive),–
CCOc1cc(-c2nnc(SCC(=O)NCc3ccccc3)nc2-c2ccc(OC)c(OCC)c2)ccc1OC,–,2.59 µM (active)
CCOC(=O)c1ccc(NC(=O)Nc2ccon2)cc1,–,2.31 µM (active)
COc1cc2c(cc1OC)-c1cc(Nc3ccccc3)nc(=O)n1CC2,–,18.4 µM (active)
O=C(NC(=S)Nc1cccc(F)c1)c1cccc([N+](=O)[O-])c1,-2.56% (inactive),–
O=C1CC(c2ccccc2)Cc2nc3ncnn3cc21 (stereo not given),-0.669% (inactive),–
